# Data: the supplement of paper PMC6555819
# Tested on: RARa homodimer (NR concentration 270 nM)
# Assay: PBM binding z-score (relative to random genomic background probes); higher = stronger binding; sequences stand for … in GC…GCGATTGACAGCGTAGAATGAAGG
# Procedure, shortened: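 Antibodies against each partner of ligand-free nuclear receptor dimers (one per run) detected binding on custom Agilent 4×180K protein-binding microarrays after 1 h incubation. The double-stranded probes had 34-nt variable regions carrying direct-repeat seeds, single-nucleotide variants, half-site ablations and random human genomic background sequences. Binding z-scores, from regression-normalized fluorescence, use the random background probes as reference.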
row,Sequence,PBM binding z-score
1,CGTCCAAGGTTAGAGAGGTCAGTGAATGCCGAGT,1.11
2,TCTAGCTGGCCAGAGGGTCACTCAAGAGGTACGG,-0.851
3,TCTATTAGTTGAGTAGGGCAACCGAAACAGCGGA,-0.221
4,GGAACGAGGGCAAAGTTGAGAGCATCTGTCGACG,-0.358
5,CCTATGAGTTGACCATAAGGGCAACCGAAGCTCG,0.579
6,CAAACTAGGTCACGAAAGGTCAAAGTAGAATGAC,4.51
7,GCTAGCAGGACATTTGGGTCACTCAATGACGGGC,-0.875
8,GCGACTGGGGCAAAGCAGGTTACCAAAAGGTTGG,-0.773
9,CCTAGTTCGTCAGGAGGTCACACACCGGATATGA,2.32
10,GCTGCTAGGTCAATTGATGGTCAGCTAAAGCTCG,-0.705
11,TCTTGTACATCAAAGGTTAAGAAAGCCGAAGCCT,0.601
12,ACTAGTTGGTCAGCTGACGTCACACACAATTCGG,0.251
13,ATATGTAGGTTATCGGGTCGTTCAGTTTGCGCAT,1.26
14,TCTTGTAGATCCATAGAGGTTAAGAAAGTGCGCT,0.858
15,TCTGCTAGGTCACCGATGGTCAGCTAATCTGCTA,-1.39
16,AGTCAAAGTTCAGGACGAGCTAACGTAAAGCACG,0.728
17,ACTATGAGTTGACTTAGGGCAACCGATACGACGC,0.486
18,CCTACTGGGCCAAAAAGGTCATTGACGCCGATAA,1.28
19,GCGACTGGGGCACCAGCAGGTTACCATAACTTAA,-0.588
20,TGTCAAAGTTCAAGGGTAACGTAAGTATCCACAC,0.926

row,Sequence,PBM binding z-score
1,CCTACTGGGTCAAAAAGGTCATTGATGCCGATAA,2.31
2,TTACCAGGGTGAGCTGAGGTCGTTGATCCAACTC,-0.657
3,TCTTGTACATCAACAGGAGGTTAAGAAAGATCGA,0.409
4,TCTTGTAGATCAACAGGAGGTTATGAAAGATCGA,-0.449
5,TCATATAGGTAATACAGGTGGAAGTCGGCATCTA,1.5
6,GCTATTAGTTGAAAGGGCCACCGAATGATTCTCG,0.309
7,CCTATTAGTTGACTATAAGGGCAACCGAAGCTCG,1.22
8,TATACAGGGTCAAAGGACAGAGTACGAATGTCGA,1.66
9,CCTCGGAGGACAACAAGAGGTCAGAGCTGCCAGA,0.861
10,TCTATTAGTTGAAGCGCAACCGACGAGTCCGTTT,0.262
11,ACAATGAGGTTATACGTAGATCAGGGAAGAAAGT,0.312
12,ATCTCTAGGTAACCAAGTTAAGTGAATGCCGAAC,1.13
13,ATCTCCAGGTAACCAAGTTCAGTGAATGCCGAAC,0.534
14,TCTACTAGGTCAGTTGGTCAGCTAACGAGCTGCC,0.501
15,GCATATAGGTAATACAAGTTGAAAGTCCGATTGT,0.554
16,TAGCCTAGGTCATGGGCCAATATACCACGCGAAC,0.353
17,GCGACTGGGGCAAAGCAGGTTACCCTAAGGTTGG,-1.43
18,CAAACTAGGTCACCGGAACGTCAAAGTCCGCATG,0.352
19,ATCTCTAGTTAAAAGTTCAGTGAATCCCGAGGAT,1.8
20,ATACCAAGGAGATCGTGAGGTCGTTGATACTAAC,-0.464
